Screening results as filed in PubChem BioAssay.
Shown are actives, neighbours in structure and some others; about 4.3% of the full set was active somewhere.
TRPM1 prom inh – MITF TRPM1 promoter inhibition in SK-MEL-5 cells. AID 488899. inhibition, % at 12.5 µM. SK-MEL-5 TRPM1 promoter luciferase, 24 h. 0.83% of 330,000 active;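 active = mean inhibition across replicates of 60% or more, whatever share of single replicates reaches that level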
CHOP inh – CHOP inhibition in unfolded protein response; CHO-K1 CHOP-promoter luciferase, tunicamycin-induced, 15-18 h; inhibition, % at 10 µM; 3.8% of 220,000 active;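 active = compounds that reduced the stress-induced luciferase reporter signal by more than about 70% of percent inhibition, limit read from the data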
Peg3 promoter – Peg3 promoter activity inhibition | HeLa PEG-Prom luciferase reporter, luminescence, overnight | inhibition, % at 20 µM | 1.7% of 360,000 active | AID 588405;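 active = inhibition of at least 50% at 20 µM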
HIF-2a block – HIF-2a inhibition; 786-0 RCC cells HIF-2a reporter, luciferase luminescence, overnight; inhibition, % at 18.8 µM; 0.72% of 360,000 active; AID 624352;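 active = inhibition of the luminescence signal of 40% or more relative to plate controls, in a single-dose primary screen at 18.75 µM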
CF NFkB block – cystic fibrosis NF-kB activation inhibition; KKLEB NF-kB-GFP reporter, PAF-induced, GFP fluorescence overnight; inhibition, % at 5 µM; 0.86% of 360,000 active; AID 588850;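 active = at least 50% inhibition at 5 µM, scaled per plate between neutral and stimulator controls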;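 also: PAF is a Pseudomonas aeruginosa culture filtrate used as stimulus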
KKLEB tox – CF airway cell cytotoxicity counter-screen. 0.36% of 360,000 active. KKLEB CF airway cells viability, ATPlite luminescence, overnight; hits give low values; cells stimulated with P. aeruginosa culture filtrate. AID 602141. activity change (cytotoxicity), % at 5 µM;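 active = corrected activity change at or below -50% at 5 µM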
Mdm2 MdmX conf – confirmation of inhibitors of human Mdm2/MdmX interaction, set 2. SaOS-2 split-luciferase Mdm2/MdmX complementation, luminescence. 99% of 740 active. inhibition, % at 8 µM. shares compounds with HIF-2a block;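 active = mean inhibition of the luminescence signal across two replicates at or above 26 percent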
Target sequence (O15151 whole entry, looked up): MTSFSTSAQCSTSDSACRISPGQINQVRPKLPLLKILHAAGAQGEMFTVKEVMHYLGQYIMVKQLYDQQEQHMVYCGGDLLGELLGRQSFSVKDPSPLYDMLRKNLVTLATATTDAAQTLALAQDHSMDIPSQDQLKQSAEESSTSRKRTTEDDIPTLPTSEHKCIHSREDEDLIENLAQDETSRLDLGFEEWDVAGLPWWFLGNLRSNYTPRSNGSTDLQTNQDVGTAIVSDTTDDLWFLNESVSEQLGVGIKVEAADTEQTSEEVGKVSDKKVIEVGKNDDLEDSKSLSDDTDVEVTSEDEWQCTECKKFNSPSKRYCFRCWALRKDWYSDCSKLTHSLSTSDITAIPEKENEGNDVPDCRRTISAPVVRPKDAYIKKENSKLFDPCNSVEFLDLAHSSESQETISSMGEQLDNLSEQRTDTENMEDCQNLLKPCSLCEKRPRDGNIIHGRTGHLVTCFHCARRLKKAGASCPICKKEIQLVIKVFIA
Target sequence (Q00987 whole entry, looked up): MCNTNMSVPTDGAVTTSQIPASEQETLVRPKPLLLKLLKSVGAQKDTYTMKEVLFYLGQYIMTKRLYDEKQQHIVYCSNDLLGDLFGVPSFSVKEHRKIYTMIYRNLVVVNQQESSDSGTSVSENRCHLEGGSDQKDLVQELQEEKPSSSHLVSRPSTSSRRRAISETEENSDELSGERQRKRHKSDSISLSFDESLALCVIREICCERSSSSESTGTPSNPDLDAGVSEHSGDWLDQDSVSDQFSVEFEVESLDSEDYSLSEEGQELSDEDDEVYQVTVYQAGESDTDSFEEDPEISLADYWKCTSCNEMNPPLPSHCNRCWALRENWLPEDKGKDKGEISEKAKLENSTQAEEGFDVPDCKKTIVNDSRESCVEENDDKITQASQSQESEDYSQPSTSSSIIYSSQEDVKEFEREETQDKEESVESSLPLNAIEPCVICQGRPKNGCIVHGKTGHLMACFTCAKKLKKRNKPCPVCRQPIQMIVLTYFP
HIF-2a inh conf – confirmation of HIF-2a inhibitors. shares compounds with HIF-2a block. 786-0 RCC cells, HIF-2a luciferase reporter luminescence, overnight. inhibition, % at 18.8 µM. 56% of 1,800 active. AID 651580;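 active = mean inhibition across four replicates of at least 40 percent at the single tested concentration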
HIF-1a counter – counter-screen for HIF-2a inhibitors: HIF-1a inhibition in MiaPaCa-2 cells; shares compounds with HIF-2a block; MiaPaCa-2 HIF-1a luciferase reporter, desferoxamine, overnight; inhibition, % at 18.8 µM; 72% of 1,800 active; AID 651589;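 active = mean inhibition of the reporter signal across four replicates at the single tested dose of 50% or more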
A number is an active result; . = inactive; / = no result given.

SMILES	TRPM1 prom inh	CHOP inh	Peg3 promoter	HIF-2a block	CF NFkB block	KKLEB tox	HIF-2a inh conf	HIF-1a counter	others
COc1ccc2[nH]c3c(c2c1)CCN1C(=O)C(CC(=O)NCCC2=CCCCC2)C[C@H](C(=O)N2CCCCC2)[C@@]31C (stereo not given in full)	.	/	.	.	.	.	/	/
COc1ccc(S(=O)(=O)NC(=O)C2(C)CCN2C(=O)C(C)(C)c2ccccc2)cc1 (stereo not given)	/	/	.	.	.	.	/	/
COc1ccc(NS(=O)(=O)c2cccc(C(=O)N/N=C/c3c(F)c(F)c(F)c(F)c3F)c2)cc1	.	/	95	51	.	.	.	80
Cc1cc(C)nc(N(C#N)CN2C(=O)c3ccccc3C2=O)n1	.	.	.	.	.	.	/	/
CCSC1(SCC)N=C(N)C2(C#N)C(c3ccc(F)cc3)C12C#N (stereo not given)	82	82	107	49	.	.	59	93
CCOc1ccc2ncc(C(=O)c3ccc(OC)cc3)c(N3CCN(CC)CC3)c2c1	.	.	.	.	.	.	/	/
CN(C)NC(=O)c1ccsc1NC(=O)c1ccc(S(=O)(=O)N2CCCC2)cc1	.	.	.	.	.	.	/	/
O=C(OCc1ccc(F)cc1)c1ccc2c(c1)-c1ccccc1C2=O	.	.	.	.	.	.	/	/
Cc1ccc(-n2nnnc2SCC(=O)NC(=O)Nc2ccc3c(c2)OCCO3)cc1	.	.	.	.	.	.	/	/
COc1ccc(/C=C2\SC(=O)N(CCCC(=O)Nc3cc(Cl)ccc3C(=O)O)C2=O)cc1	89.2	/	76.1	89.5	.	.	98.2	99.3
O=c1oc2cc(OCc3c(F)cccc3Cl)ccc2cc1-c1ccccn1	.	.	.	.	.	.	/	/
c1ccc(Cn2nnc3c(NCc4ccc5c(c4)OCO5)nc(C4CC4)nc32)cc1	.	.	.	.	.	.	/	/
CC(C)C1C(c2ccccc2)N(C)C(c2ccccc2)CC1(O)c1ccccc1 (stereo not given)	.	73	.	53	.	.	.	.
Cc1ccc(-c2cc(C(=O)N3CC(C)CC(C)C3)c3ccccc3n2)o1 (stereo not given)	.	/	.	44.1	.	.	.	.
CCOc1ccc(CCN2C(=O)C(=O)N([C@@H](Cc3ccccc3)CN3CCC[C@H]3CN3C(=O)C(=O)NC[C@@H]3Cc3ccccc3)C[C@@H]2CC(C)C)cc1	/	/	/	48	/	/	.	103
Cc1ccc2nc(N(CCCN(C)C)C(=O)c3ccc(S(=O)(=O)N4CCc5ccccc5C4)cc3)sc2c1	76	/	101	88	.	.	43	99
N#C/C(=C\C=C\c1ccccc1[N+](=O)[O-])C(=O)NC1CCCCC1	72	.	107	84	.	.	.	104	Mdm2 MdmX conf=101
Fc1ccc(/C=C2\CCCC3=C2Nc2ncnn2C3c2ccc(F)cc2)cc1 (stereo not given)	87.8	.	91.3	86.1	79.6	.	.	66.0
CCCCNC(=O)O[C@@H]1C[C@H]2CCCC(=O)N3CC[C@@H](C1)[C@@H]23	.	/	.	.	.	.	/	/
Cc1ccc(CC(=O)NCCN2CCOCC2)cc1	.	/	.	.	.	.	/	/
Cc1ccc(N(Cc2ccccc2F)S(C)(=O)=O)cc1C	.	.	.	.	.	.	/	/
COC(=O)c1ccc(CN(c2ccccn2)S(=O)(=O)c2ccccc2)cc1	.	.	.	.	.	.	/	/
Nc1ncnc(Nc2ccccc2Cl)n1	.	.	.	.	.	.	/	/
N#CCCCc1cc2ccccc2cn1	.	/	.	.	.	.	/	/
COC(=O)COc1ccc(NC(=O)C(c2ccccc2)c2ccccc2)cc1	.	/	.	88	.	.	.	.
SMILES	TRPM1 prom inh	CHOP inh	Peg3 promoter	HIF-2a block	CF NFkB block	KKLEB tox	HIF-2a inh conf	HIF-1a counter	others
CCOC(=O)c1c(C)[nH]c(C)c1S(=O)(=O)N(C)CC(=O)Nc1ccccc1F	.	/	.	.	.	.	/	/
CN(C)c1ncnc2c1ccn2C1OC(CO)C(O)C1O (stereo not given)	.	/	.	44	.	-63	.	.
COc1cc(/C=C/C(=O)c2ccc(C)c([N+](=O)[O-])c2)cc(OC)c1O	.	.	63	47	.	.	.	.
Cc1ccccc1CS(=O)(=O)c1ncc(Cl)c(C(=O)Nc2ccc(F)cc2)n1	91	/	108	93	89	-99	74	51	Mdm2 MdmX conf=103
COc1cccc(C(=O)/C=C/c2ccc(OCC#N)c(OC)c2)c1	.	.	107	85	.	.	42	105
COc1ccc(Cl)cc1CC1(C)C(=O)Nc2ccc(-c3ccccc3OC)cc21 (stereo not given)	/	/	.	.	.	.	/	/
O=C(c1ccccc1)c1c2c(cc3sc4ccccc4[n+]13)-c1cccc3cccc-2c13	86	82	101	77	.	.	56	98
COc1ccc(Nc2ncnc3scc(-c4ccc(OC)cc4)c23)cc1	.	.	.	42	.	.	.	58
Cc1ccc(CN(Cc2ccccc2)C(=S)NCC(=O)NCc2cccnc2)o1	.	.	.	.	.	.	/	/
O=C(/C=C/NCc1cccnc1)c1ccc(-c2ccccc2)cc1	.	/	.	.	.	.	/	/
COC(=O)COc1ccc(S(=O)(=O)N2CCN(c3ccccc3F)CC2)cc1	.	.	.	66	.	.	.	.
COCCCNC(=O)c1ccc(-n2nc(C(F)(F)F)cc2-c2cccs2)cc1	.	.	.	49	.	.	.	.
CCCCn1c(=N)n(CC(=O)c2ccc(Br)s2)c2ccccc21	90	.	95	50	.	.	.	98	Mdm2 MdmX conf=103
COc1ccc(C(=O)OCC(=O)NC2CCCCCC2)c(OC)c1	.	/	.	.	.	.	/	/
O=C1CC(SC(=S)C2CCCC2=O)C(=O)N1 (stereo not given)	/	/	.	.	.	.	/	/
Nc1[nH]c(=O)[nH]c(=O)c1N=Nc1ccc(C(=O)O)cc1	.	/	.	.	.	.	/	/
CCOC(=O)COc1ccc(S(=O)(=O)NCCC2=CCCCC2)cc1	.	.	.	54.1	.	.	.	.
Cc1cc(C)cc(C(=O)NC(=S)Nc2ccc(-c3cc4ccccc4oc3=O)cc2)c1	.	.	.	82	57	-57	76	.
O=C(Nc1ccc(F)cc1)c1nc(S(=O)(=O)Cc2ccccc2)ncc1Cl	62	/	100	86	101	-75	99	60	Mdm2 MdmX conf=102
